Drawing on publication PMC8384837, “Expanding the binding specificity for RNA recognition by a PUF domain”, this text covers binding signal for twelve sequences.

Residue numbers refer to the chain shown, from its start.

What all share (experiment): yeast three-hybrid, YBZ-1, SC-Leu-His + 0.5 mM 3-AT, 4 days
Common to all, as to conditions: tags: N-Gal4 AD-HA kept; label: inside an RPR1-promoter hybrid RNA with tandem MS2 sites; ssRNA

The target of one assay is T1, PUM1 PUF domain R6-SWD (Homo sapiens, UniProt Q14671 828-1176, N1043S;Y1044W;Q1047D).
T1 sequence: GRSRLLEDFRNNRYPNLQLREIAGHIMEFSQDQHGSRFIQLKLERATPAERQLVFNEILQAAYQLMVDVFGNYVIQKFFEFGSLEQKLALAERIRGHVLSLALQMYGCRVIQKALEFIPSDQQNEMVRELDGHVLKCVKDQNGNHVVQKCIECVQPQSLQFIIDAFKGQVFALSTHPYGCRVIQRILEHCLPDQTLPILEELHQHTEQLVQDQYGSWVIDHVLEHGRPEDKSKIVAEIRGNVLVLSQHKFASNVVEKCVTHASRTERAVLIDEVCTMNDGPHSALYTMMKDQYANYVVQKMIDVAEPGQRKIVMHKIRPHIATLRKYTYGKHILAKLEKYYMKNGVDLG
Summed up: (§1)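 A centromeric plasmid in strain YBZ-1 co-expressed Pumilio-1 PUF domain libraries, randomized at the three base-contacting residues of each repeat, with matching RNA elements; the strain carries a LexA–MS2 coat fusion and a HIS3 reporter. After four days on SC-Leu (input) or SC-Leu-His + 0.5 mM 3-AT (selection), the repeat regions were PCR-amplified and Illumina-sequenced. The interaction score is the log change in variant frequency from input to selection, using log2 and a pseudocount of 1 where absent.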

In the next assay the target is PUM1 PUF domain R8-MHP (Homo sapiens, UniProt Q14671 828-1176, N1122M;Y1123H;Q1126P). The method in brief:
as §1

A further assay addresses PUM1 PUF domain R8-HFD (Homo sapiens, UniProt Q14671 828-1176, N1122H;Y1123F;Q1126D). The method in brief:
as §1

For another assay, the target named is PUM1 PUF domain R8-CYP (Homo sapiens, UniProt Q14671 828-1176, N1122C;Q1126P). Summed up:
as §1

For the next assay, the target named is PUM1 PUF domain R4-TNG (Homo sapiens, UniProt Q14671 828-1176, N971T;H972N;Q975G). The method in brief: as §1
For a further assay, the target named is PUM1 PUF domain R4-HRV (Homo sapiens, UniProt Q14671 828-1176, N971H;H972R;Q975V). Summed up:
as §1

Another assay has as its target PUM1 PUF domain R4-PYT (Homo sapiens, UniProt Q14671 828-1176, N971P;H972Y;Q975T). The method in brief:
as §1

The next assay deals with PUM1 PUF domain R1-KAR (Homo sapiens, UniProt Q14671 828-1176, S863K;R864A;Q867R). Summed up: as §1
The target in the next assay is PUM1 PUF domain R4-ACC (Homo sapiens, UniProt Q14671 828-1176, N971A;H972C;Q975C). Summed up:
as §1

Another assay deals with T2, PUM1 PUF domain R6-TFT (Homo sapiens, UniProt Q14671 828-1176, N1043T;Y1044F;Q1047T).
T2 sequence: T1 sequence with S216T, W217F, D220T
The method in brief: as §1

A further assay deals with PUM1 PUF domain R5-FFV (Homo sapiens, UniProt Q14671 828-1176, C1007F;R1008F;Q1011V). Summed up:
as §1

The target of another assay is PUM1 PUF domain R1-GHR (Homo sapiens, UniProt Q14671 828-1176, S863G;R864H;Q867R). The method in brief:
as §1

The target of another assay is PUM1 PUF domain R5-FRT (Homo sapiens, UniProt Q14671 828-1176, C1007F;Q1011T). The method in brief:
as §1

For the next assay, the target named is PUM1 PUF domain R7-KTE (Homo sapiens, UniProt Q14671 828-1176, S1079K;N1080T). The method in brief:
as §1

For another assay, the target named is PUM1 PUF domain R7-EYN (Homo sapiens, UniProt Q14671 828-1176, S1079E;N1080Y;E1083N). Summed up: as §1
A further assay deals with PUM1 PUF domain R7-RGN (Homo sapiens, UniProt Q14671 828-1176, S1079R;N1080G;E1083N). Summed up:
as §1

A further assay addresses PUM1 PUF domain R5-RAM (Homo sapiens, UniProt Q14671 828-1176, C1007R;R1008A;Q1011M). Summed up:
as §1

The target of another assay is PUM1 PUF domain R5-NRR (Homo sapiens, UniProt Q14671 828-1176, C1007N;Q1011R). The method in brief: as §1
The next assay has as its target PUM1 PUF domain R3-GPK (Homo sapiens, UniProt Q14671 828-1176, C935G;R936P;Q939K). Summed up: as §1
The next assay has as its target PUM1 PUF domain R2-VFV (Homo sapiens, UniProt Q14671 828-1176, N899V;Y900F;Q903V). Summed up: as §1

As to “GGCUAGAACUAGUGGAUCCCCCGGCGCCCGGCGGCUCGAGCCCGGGUAAGUGGAAAUAGUCUGCAUGCCGCCGGGCGCCAUGCCUGCAGGUCGACUCUAGAAAACAUG”, the binding signal in the assay with PUM1 PUF domain R6-SWD was 5.64 log2 enrichment (interaction score).
“GGCUAGAACUAGUGGAUCCCCCGGCGCCCGGCGGCUCGAGCCCGGGUAAGCGUAAAUAGUCUGCAUGCCGCCGGGCGCCAUGCCUGCAGGUCGACUCUAGAAAACAUG”: the binding signal was 2.6 log2 enrichment (interaction score) in the assay with PUM1 PUF domain R8-MHP, 2.46 log2 enrichment (interaction score) in the assay with PUM1 PUF domain R8-HFD and 4.27 log2 enrichment (interaction score) with PUM1 PUF domain R8-CYP.
Take “GGCUAGAACUAGUGGAUCCCCCGGCGCCCGGCGGCUCGAGCCCGGGUAAGUGUACAUAGUCUGCAUGCCGCCGGGCGCCAUGCCUGCAGGUCGACUCUAGAAAACAUG”: the values for the binding signal in the assay with PUM1 PUF domain R4-TNG, with PUM1 PUF domain R4-HRV and with PUM1 PUF domain R4-PYT were 0.22 log2 enrichment (interaction score), 1.98 log2 enrichment (interaction score) and 6.02 log2 enrichment (interaction score), respectively.
As for “GGCUAGAACUAGUGGAUCCCCCGGCGCCCGGCGGCUCGAGCCCGGGUAAGUGUAAAUAGUCUGCAUGCCGCCGGGCGCCAUGCCUGCAGGUCGACUCUAGAAAACAUG”, the binding signal with PUM1 PUF domain R1-KAR was 2.23 log2 enrichment (interaction score); with PUM1 PUF domain R4-ACC, 2.56 log2 enrichment (interaction score); with PUM1 PUF domain R6-TFT it was 3.71 log2 enrichment (interaction score); in the assay with PUM1 PUF domain R4-PYT, 4.57 log2 enrichment (interaction score); with PUM1 PUF domain R5-FFV it was 2.23 log2 enrichment (interaction score).
“GGCUAGAACUAGUGGAUCCCCCGGCGCCCGGCGGCUCGAGCCCGGGUAAGUGUAAAUUGUCUGCAUGCCGCCGGGCGCCAUGCCUGCAGGUCGACUCUAGAAAACAUG”: the binding signal with PUM1 PUF domain R1-GHR was 1.34 log2 enrichment (interaction score); with PUM1 PUF domain R1-KAR, 6.7 log2 enrichment (interaction score).
For “GGCUAGAACUAGUGGAUCCCCCGGCGCCCGGCGGCUCGAGCCCGGGUAAGUGUUAAUAGUCUGCAUGCCGCCGGGCGCCAUGCCUGCAGGUCGACUCUAGAAAACAUG”, the binding signal in the assay with PUM1 PUF domain R5-FRT is 1.56 log2 enrichment (interaction score).
With “GGCUAGAACUAGUGGAUCCCCCGGCGCCCGGCGGCUCGAGCCCGGGUAAGUGUAUAUAGUCUGCAUGCCGCCGGGCGCCAUGCCUGCAGGUCGACUCUAGAAAACAUG”, the binding signal in the assay with PUM1 PUF domain R4-TNG was 2.66 log2 enrichment (interaction score); with PUM1 PUF domain R4-HRV it was 2.89 log2 enrichment (interaction score); in the assay with PUM1 PUF domain R4-PYT it was 7.53 log2 enrichment (interaction score).
As to “GGCUAGAACUAGUGGAUCCCCCGGCGCCCGGCGGCUCGAGCCCGGGUAAGUCUAAAUAGUCUGCAUGCCGCCGGGCGCCAUGCCUGCAGGUCGACUCUAGAAAACAUG”, the binding signal in the assay with PUM1 PUF domain R7-KTE is 2.46 log2 enrichment (interaction score); with PUM1 PUF domain R7-EYN, 3.13 log2 enrichment (interaction score); in the assay with PUM1 PUF domain R7-RGN it was 3.02 log2 enrichment (interaction score).
As to “GGCUAGAACUAGUGGAUCCCCCGGCGCCCGGCGGCUCGAGCCCGGGUAAGUGUCAAUAGUCUGCAUGCCGCCGGGCGCCAUGCCUGCAGGUCGACUCUAGAAAACAUG”, the binding signal in the assay with PUM1 PUF domain R5-FRT was 2.21 log2 enrichment (interaction score); with PUM1 PUF domain R5-RAM, 2.69 log2 enrichment (interaction score); in the assay with PUM1 PUF domain R5-NRR, 6.16 log2 enrichment (interaction score).
As for “GGCUAGAACUAGUGGAUCCCCCGGCGCCCGGCGGCUCGAGCCCGGGUAAGUGUAAUUAGUCUGCAUGCCGCCGGGCGCCAUGCCUGCAGGUCGACUCUAGAAAACAUG”, the binding signal in the assay with PUM1 PUF domain R3-GPK was 3.25 log2 enrichment (interaction score).
In the case of “GGCUAGAACUAGUGGAUCCCCCGGCGCCCGGCGGCUCGAGCCCGGGUAAGUGUAAAAAGUCUGCAUGCCGCCGGGCGCCAUGCCUGCAGGUCGACUCUAGAAAACAUG”, in the assay with PUM1 PUF domain R2-VFV, the binding signal was 5.17 log2 enrichment (interaction score).
For the sequence “GGCUAGAACUAGUGGAUCCCCCGGCGCCCGGCGGCUCGAGCCCGGGUAAGUGUAAAUCGUCUGCAUGCCGCCGGGCGCCAUGCCUGCAGGUCGACUCUAGAAAACAUG”, the binding signal with PUM1 PUF domain R1-GHR was 2.23 log2 enrichment (interaction score).
